Among the data in PubChem BioAssay (NCI) are growth values, retold here.

Where “and” joins values, the source holds several entries; their conditions need not be identical. Identical values can stand only once. The panel holds about 83,000 compounds, 20% with a hit somewhere; the sample as a whole holds those more often.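 In brief: 96-well plates, 48 h treatment, single concentration, percent growth endpoint.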 A number with no mark means an inactive call. Calls of active or inactive are those of the source. Starred links: 1 amine or outer side, 2 acyl side, 3 side chain; linkers in the order of their positions; H or OH if unused. Positions of bridges follow the written chain, without caps; N, C: chain ends. Non-standard residues stand in square brackets, D forms with d. Residues, ends and D or L forms follow the SMILES beside them. Chains are numbered I, II in the order given. Actinocin(9to1) = Cc1c2oc3c(C)ccc(C(=O)[*:1])c3nc-2c(C(=O)[*:2])c(N)c1=O; aThr = C[C@H](O)[C@H](N)C(=O)O; NMeV = CN[C@H](C(=O)O)C(C)C; Sar = CNCC(=O)O

In the first experiment the test system is MCF7 breast. Nature of the experiment: NCI-60 one-dose screen, 48 h (100 = growth as untreated, 0 = no growth, -100 = all killed). The note with it: 0.0025 µM. As to the method:
Growth inhibition of the MCF7 human tumor cell line is measured as a screen for anti-cancer activity. Cells are grown in 96 well plates and exposed to the test compound for 48 hours. Compounds are tested at a single concentration, which is 10^-5 M for most compounds. The reported endpoint is percent growth (GI% or GIPRCNT), where numbers from 0 - 100% represent growth inhibition, and numbers from -100% - 0 represent cell death. For example, a value of 40 represents 60% growth inhibition. A value of 0 means no net growth occurred over the course of the experiment. A value of -40 indicates 40% of cells at the beginning of the experiment died by the end of the experiment. A value of -100 means all cells are dead at the end of the experiment.
NCI-60 Human Tumor Cell Lines Screen was performed using the standard one-dose NCI protocol, which is described in more detail at https://dtp.cancer.gov/discovery_development/nci-60/default.htm.
Compounds with GIPRCNT values below 10 were considered active. Activity score was based on GIPRCNT using the following formula: […]
Score is 0 for GIPRCNT values of 100 or above, 50 for GIPRCNT values of 0, and 100 for GIPRCNT values of -100.
Take `Cc1c2oc3c(C)ccc(C(=O)N[C@@H]4C(=O)N[C@H](C(C)C)C(=O)N5CCC[C@H]5C(=O)N(C)CC(=O)N(C)[C@@H](C(C)C)C(=O)O[C@H]4C)c3nc-2c(C(=O)N[C@@H]2C(=O)N[C@H](C(C)C)C(=O)N3CCC[C@H]3C(=O)N(C)CC(=O)N(C)[C@@H](C(C)C)C(=O)O[C@H]2C)c(N)c1=O` (I: [aThr][dV]P[Sar][NMeV] / II: [aThr][dV]P[Sar][NMeV]; ester I:1-I:C, II:1-II:C; linker I:N-II:N via Actinocin(9to1)): the growth was 12.2%.

Still in this experiment, the particulars now being: 10 µM.
As for `COc1cc(C(C)(C)C)cc(OC)c1C(O)(c1c(OC)cc(C(C)(C)C)cc1OC)c1c(OC)cc(C(C)(C)C)cc1OC`, the growth is -88.6% (active).
The same measure, in the same setting: then `O=c1[nH]cc(F)c(=O)[nH]1`, with 29.6% and 18.3%; and `Cc1c2oc3c(C)ccc(C(=O)N[C@@H]4C(=O)N[C@H](C(C)C)C(=O)N5CCC[C@H]5C(=O)N(C)CC(=O)N(C)[C@@H](C(C)C)C(=O)O[C@H]4C)c3nc-2c(C(=O)N[C@@H]2C(=O)N[C@H](C(C)C)C(=O)N3CCC[C@H]3C(=O)N(C)CC(=O)N(C)[C@@H](C(C)C)C(=O)O[C@H]2C)c(N)c1=O` (I: [aThr][dV]P[Sar][NMeV] / II: [aThr][dV]P[Sar][NMeV]; ester I:1-I:C, II:1-II:C; linker I:N-II:N via Actinocin(9to1)), with -15.3% (active).
For `O=C(/C(=C/c1ccccc1)CBr)c1ccccc1`, the growth was 42.9%.
On the same count and under the same terms, the same measure for `Nc1ccc2cc(Br)c3ccccc3c2c1`: 35.1%; for `CSc1ccc2c(c1)C(N1CCN(C)CC1)Cc1ccccc1S2` (centres undefined): 20.9%; for `CN1CCN(c2ccc3nc(-c4ccc5nc(-c6ccc(O)cc6)[nH]c5c4)[nH]c3c2)CC1`: 34.5%.
As for `N#C/C(=C1C=C/C(=N\O)C(Cl)=C\1)c1ccccc1`, the growth is 14.8%.
Turning to `Cc1cnc(/C=N\NC(N)=S)c2cccc(N)c12`, the growth is 9.29% (active).
With `CCCCCCCCCCCCCCCCCN`, the growth was 100%.
The same measure, in the same setting: then `CN(C)CCC(=O)c1c[nH]c2ccccc12`, with 93.2%; and `Cc1cc(NCCCN(C)C)c2ccc3c(ccc4c(NCCCN(C)C)cc(C)nc43)c2n1`, with -89% (active); and `S=c1[nH]nc(Cc2ccccc2)c(=S)[nH]1`, with 96.5%.
As to `BrC/C=C/C[P+](c1ccccc1)(c1ccccc1)c1ccccc1`, the growth was 20.3%.

The same experiment, now with this note: 25 µM.
For `O=c1[nH]cc(F)c(=O)[nH]1`, the growth was 11.5%.

Staying with this experiment, now noted: 50 µM.
In the case of `O=c1[nH]cc(F)c(=O)[nH]1`, the growth was 18.2%.

Still in this experiment, the particulars now being: 100 µM.
On to `COc1ccc2c(C)cc(N/N=C/c3sccc3C)nc2c1`, for which the growth is -73.1% (active) and -100% (active).
Still for that read-out and setting: the same measure for `Cc1ccc2nc(N/N=C/c3ccc(C)s3)cc(C)c2c1`: -94% (active) and -100% (active).
